# Data reported in PubChem BioAssay (NCI).
# Several values for one entry are separate records, joined by “and”; a condition that tells them apart may be missing. Equal entries are not always repeated. The panel holds about 83,000 compounds, 20% with a hit somewhere; the sample as a whole holds those more often.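 Growth was measured after 48 h exposure to one concentration of compound in 96-well plates. Values under 10 count as active.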 Activity calls are given as the source filed them.
# Tested on: SNB-75 CNS
# Test: NCI-60 one-dose screen, 48 h (100 = growth as untreated, 0 = no growth, -100 = all killed)
# Details: 10 µM unless noted
row,SMILES,growth
1,CC[C@@]1(O)C[C@H](OC2CC(N(C)C)C(O)C(C)O2)c2c(O)c3c(c(O)c2[C@H]1OC1CC(N(C)C)C(O)C(C)O1)C(=O)c1cccc(O)c1C3=O (stereo not given in full),-94.6% (active)
2,COC1CC(CC2CCC(C)C(C(C)C(=O)O)O2)OC2(OC(C)(C3CCC(C)(C4OC(C5OC(O)(CO)C(C)CC5C)CC4C)O3)CC2C)C1C (stereo not given),-60.6% (active)
3,CCC(=O)OC1CCn2c1nc1c2C(=O)C(C)=C(N2CC2)C1=O (stereo not given),-87% (active)
4,CO[C@H](/C(C)=C/C=C/C(C)=C/c1coc(C)n1)[C@H](C)[C@H]1C[C@@H](O)[C@@]2(C)O[C@H]2/C=C/[C@@H](C)[C@@H]2C[C@@H](CC(=O)O2)C[C@H]2O[C@@H]2C(=O)O1,-46.7% (active)
5,CC1=C(CO)C2=C(C)C3(CC3)[C@@](C)(O)C(=O)C2=C1,-83.8% (active)
6,CC[n+]1c(-c2ccccc2)c2cc(N)ccc2c2ccc(N)cc21,-88.5% (active)
7,CN1CCN(c2ccc([N+](=O)[O-])c3no[n+]([O-])c23)CC1,-78.2% (active)
8,COc1cccc2c1cc([N+](=O)[O-])c1c(C(=O)O)cc3c(c12)OCO3,79.4% (inactive) and 106% (inactive)
9,CCOC(=O)C(NC(=O)C(Cc1ccc(N(CCCl)CCCl)cc1)NC(C)=O)C(C)C (stereo not given),85.9% (inactive)
10,C[C@]12CC[C@H](O)CC1=CC[C@@H]1[C@@H]2CC[C@]2(C)C(=O)CC[C@@H]12,71.6% (inactive)
11,NCCc1ccc(OCc2ccccc2)c(OCc2ccccc2)c1,63.9% (inactive)
12,S=C(SSC(=S)N1CCCCC1)N1CCCCC1,50.5% [100 µM] (inactive)
13,Oc1cccc2cccnc12,101% (inactive) and 106% (inactive) and 89.6% (inactive)
14,COc1ccccc1/C=C(/C)[N+](=O)[O-],68.3% (inactive) and 85% (inactive)
15,CC1=C2C(=O)[C@H]3[C@@H](CC=C4C[C@@H](O)CC[C@@]43C)[C@@H]2CC[C@]12O[C@@H]1C[C@H](C)CN[C@H]1[C@H]2C,68.6% (inactive)
16,Cc1cc(N=Nc2ccccc2C)ccc1N,42.5% (inactive)
17,COc1ccc(OC)c(/C=C/[N+](=O)[O-])c1,33.7% (inactive)
18,CC[C@](O)(C(=O)O)c1cc2n(c(=O)c1CO)Cc1cc3ccccc3nc1-2,-33.5% (active)
19,Cc1c(N)nc([C@H](CC(N)=O)NC[C@H](N)C(N)=O)nc1C(=O)N[C@H](C(=O)N[C@H](C)[C@@H](O)[C@H](C)C(=O)N[C@H](C(=O)NCCc1nc(-c2nc(C(=O)NCCC[S+](C)C)cs2)cs1)[C@@H](C)O)C(OC1OC(CO)C(O)C(O)C1OC1OC(CO)C(O)C(OC(N)=O)C1O)c1cnc[nH]1 (stereo not given in full),40.6% [2.5 µM] (inactive)
20,CC[C@@]1(O)C(=O)OCc2c1cc1n(c2=O)Cc2cc3ccccc3nc2-1,-41.8% (active)
21,Oc1cc[c]([Hg][Cl])cc1,92.3% (inactive)
22,CCC1(O)CC(OC2CC(N(C)C)C(OC3CC4OC5CC(=O)C(C)OC5OC4C(C)O3)C(C)O2)c2c(cc3c(c2O)C(=O)c2c(O)ccc(O)c2C3=O)C1C(=O)OC (stereo not given),-98% (active)
23,O=C1c2ccccc2C(=O)C(Cl)C1Cl (stereo not given),54% (inactive)
24,Cc1ccc(C(=O)OC(C(=O)O)C(OC(=O)c2ccc(C)cc2)C(=O)O)cc1 (stereo not given) (tested in a mixture with another compound),55% (inactive)
25,CCCCCCCCCCCC1CCCC(C)N1 (stereo not given),82% (inactive)
26,CC(=O)O[C@H]1C[C@@H]2OC3C=C(C)CCC3(C)[C@@]1(C)[C@@]21CO1 (stereo not given in full),11.2% (inactive) and -18.3% (active)
27,CC[C@@]1(O)C[C@H](OC2CC(N(C)C)C(OC3CC(O)C(OC4CCC(=O)C(C)O4)C(C)O3)C(C)O2)c2c(cc3c(c2O)C(=O)c2c(O)ccc(O)c2C3=O)[C@H]1C(=O)OC (stereo not given in full),-37.1% (active)
28,C[C@H]1CCC/C=C/[C@@H]2C[C@H](O)C[C@H]2[C@H](O)/C=C/C(=O)O1,-19.7% (active)

# Tested on: SNB-19 CNS
# Test: as above
# Details: 10 µM unless noted
row,SMILES,growth
1,CC[C@@]1(O)C[C@H](OC2CC(N(C)C)C(O)C(C)O2)c2c(O)c3c(c(O)c2[C@H]1OC1CC(N(C)C)C(O)C(C)O1)C(=O)c1cccc(O)c1C3=O (stereo not given in full),5.62% (active)
2,COC1CC(CC2CCC(C)C(C(C)C(=O)O)O2)OC2(OC(C)(C3CCC(C)(C4OC(C5OC(O)(CO)C(C)CC5C)CC4C)O3)CC2C)C1C (stereo not given),-2.87% (active)
3,CCC(=O)OC1CCn2c1nc1c2C(=O)C(C)=C(N2CC2)C1=O (stereo not given),1.12% (active)
4,CO[C@H](/C(C)=C/C=C/C(C)=C/c1coc(C)n1)[C@H](C)[C@H]1C[C@@H](O)[C@@]2(C)O[C@H]2/C=C/[C@@H](C)[C@@H]2C[C@@H](CC(=O)O2)C[C@H]2O[C@@H]2C(=O)O1,21.2% (inactive)
5,CC1=C(CO)C2=C(C)C3(CC3)[C@@](C)(O)C(=O)C2=C1,11.3% (inactive)
6,COC1=C(C)C(=O)C2=C(C1=O)C(CO)N1C(C#N)C3CC4C(C1C2N1CCOC41)N3C (stereo not given),8.12% (active)
7,CC[n+]1c(-c2ccccc2)c2cc(N)ccc2c2ccc(N)cc21,-5.17% (active)
8,CN1CCN(c2ccc([N+](=O)[O-])c3no[n+]([O-])c23)CC1,-30.5% (active)
9,COc1cccc2c1cc([N+](=O)[O-])c1c(C(=O)O)cc3c(c12)OCO3,79.3% (inactive) and 97.7% (inactive)
10,CCOC(=O)C(NC(=O)C(Cc1ccc(N(CCCl)CCCl)cc1)NC(C)=O)C(C)C (stereo not given),90.6% (inactive)
11,C[C@]12CC[C@H](O)CC1=CC[C@@H]1[C@@H]2CC[C@]2(C)C(=O)CC[C@@H]12,95% (inactive)
12,NCCc1ccc(OCc2ccccc2)c(OCc2ccccc2)c1,94.5% (inactive)
13,Oc1cccc2cccnc12,95.1% (inactive) and 108% (inactive) and 102% (inactive)
14,COc1ccccc1/C=C(/C)[N+](=O)[O-],73.9% (inactive) and 107% (inactive)
15,CC1=C2C(=O)[C@H]3[C@@H](CC=C4C[C@@H](O)CC[C@@]43C)[C@@H]2CC[C@]12O[C@@H]1C[C@H](C)CN[C@H]1[C@H]2C,106% (inactive)
16,Cc1cc(N=Nc2ccccc2C)ccc1N,69.7% (inactive)
17,COc1ccc(OC)c(/C=C/[N+](=O)[O-])c1,41.8% (inactive)
18,CC[C@](O)(C(=O)O)c1cc2n(c(=O)c1CO)Cc1cc3ccccc3nc1-2,1.96% (active)
19,Cc1c(N)nc([C@H](CC(N)=O)NC[C@H](N)C(N)=O)nc1C(=O)N[C@H](C(=O)N[C@H](C)[C@@H](O)[C@H](C)C(=O)N[C@H](C(=O)NCCc1nc(-c2nc(C(=O)NCCC[S+](C)C)cs2)cs1)[C@@H](C)O)C(OC1OC(CO)C(O)C(O)C1OC1OC(CO)C(O)C(OC(N)=O)C1O)c1cnc[nH]1 (stereo not given in full),74.2% [2.5 µM] (inactive)
20,CC[C@@]1(O)C(=O)OCc2c1cc1n(c2=O)Cc2cc3ccccc3nc2-1,-0.517% (active)
21,Oc1cc[c]([Hg][Cl])cc1,100% (inactive)
22,CCC1(O)CC(OC2CC(N(C)C)C(OC3CC4OC5CC(=O)C(C)OC5OC4C(C)O3)C(C)O2)c2c(cc3c(c2O)C(=O)c2c(O)ccc(O)c2C3=O)C1C(=O)OC (stereo not given),0.801% (active)
23,O=C1c2ccccc2C(=O)C(Cl)C1Cl (stereo not given),69.5% (inactive)
24,CCCCCCCCCCCC1CCCC(C)N1 (stereo not given),93.2% (inactive)
25,CC(=O)O[C@H]1C[C@@H]2OC3C=C(C)CCC3(C)[C@@]1(C)[C@@]21CO1 (stereo not given in full),-0.212% (active) and 0.0305% (active)
26,CC[C@@]1(O)C[C@H](OC2CC(N(C)C)C(OC3CC(O)C(OC4CCC(=O)C(C)O4)C(C)O3)C(C)O2)c2c(cc3c(c2O)C(=O)c2c(O)ccc(O)c2C3=O)[C@H]1C(=O)OC (stereo not given in full),25.7% (inactive)
27,C[C@H]1CCC/C=C/[C@@H]2C[C@H](O)C[C@H]2[C@H](O)/C=C/C(=O)O1,38.3% (inactive)
